Results taken from ChEMBL document CHEMBL1201862, “PubChem BioAssay data set” (2004).
In all, about 1,500 compounds went through this assay and about 140 (9.3%) were called active. The rule behind the calls is not given here. The full list was thinned out, with actives kept by preference.

Assay: false positives in methylated H4 peptide AlphaScreen detection – biochemical, cherry-picked samples, artefact control for NSD2 inhibitor project, dose response (AID 1053174);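 note: actives lower the AlphaScreen signal from the preloaded product and count as artifacts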
With `OCC[n+]1c2ccccc2nc2ccc(N3CCOCC3)cc21` the AbsAC35 was 15.8 µM (active).
With `CN(C)c1ccc(/C=C/c2cc[n+](C)c3ccccc23)cc1` the AbsAC35 was 10.6 µM (active).
In the case of `CCN(CC)c1ccc(CN2CC=C(c3ccc(F)cc3)CC2)cc1`, the AbsAC35 is reported as 15.3 µM (active).
For `CN(c1ccc(O)cc1)c1ccc([N+](=O)[O-])c2nonc12`, the AbsAC35 was 15.7 µM (active).
In the case of `CCCCN1C(=O)/C(=C/C=C/c2ccco2)C(=O)NC1=S`, the AbsAC35 is reported as 10.6 µM (active).
With `CCCCCCCSc1cc(OC)c(CCNC)cc1OC` the AbsAC35 was 14.6 µM (active).
For `CN(C)c1ccc(CN2CC=C(c3ccc(F)cc3)CC2)cc1`, the AbsAC35 was 15.5 µM (active).
In the case of `N/C(=N\N=C/c1ccc(-c2ccc(O)c(C(=O)O)c2)o1)N[N+](=O)[O-]`, the AbsAC35 is reported as 19.7 µM (active).
For `CC[n+]1c(-c2ccccc2)c2cc(N)ccc2c2ccc(N)cc21`, the AbsAC35 was 21.9 µM (active).
